# PubChem BioAssay (EPA / NIEHS)
# Records with an inconclusive call do not appear. Active and inactive are the calls of the source. How the source made its calls, unless noted: active means hit-call score of the fitted dose curve at least 0.9, where 1 is the maximum; inactive means score below 0.9.
# Legend:
# [1] = ACEA_ER_80hr: ACEA Biosciences xCELLigence Real-Time Cell Analysis on Estrogen Receptor Agonism for Proliferation (AID 2282667; active means hit-call score of the fitted dose curve at least 0.9, where 1 is the maximum); details: T47D proliferation, impedance (xCELLigence), 80 h
# How it was run: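 Cell-growth kinetics were measured by impedance in T47D cells treated continuously with compound (top 100 uM final, 1:4 steps, 8 points). Activity at 80 h was scored as signal gain over the DMSO baseline.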
# [2] = APR_HepG2_CellCycleArrest_24hr: Apredica 24-hour HepG2 Assay for Cell Cycle Arrest (AID 2282905); details: imaging, actives raise or lower the signal;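 further: cell cycle arrest scored as ratio of 2N to 4N nuclear DNA content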
# How it was run: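 HepG2, 24 hr dosing, 10-pt 0.39–200 uM in duplicate, 0.5% DMSO. Fixed 3.7% formaldehyde, permeabilized 0.5% Triton X-100, Hoechst 33342 2 ug/mL. Imaged 20x; nuclear DNA content quantified; bidirectional fit vs DMSO.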
# [3] = APR_HepG2_NuclearSize_24hr: Apredica 24-hour HepG2 Assay for Nuclear Size (AID 2282907); details: high-content imaging, actives raise or lower the signal
# How it was run: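 HepG2, 24 hr dosing, 10-pt 0.39–200 uM, duplicates, 0.5% DMSO final; 3.7% formaldehyde fix, 0.5% Triton X-100; Hoechst 33342 nuclear stain; ArrayScan HCS, Cell Cycle analysis → nuclear size; bidirectional fit vs DMSO.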
# [4] = APR_HepG2_CellLoss_24hr: Apredica 24-hour HepG2 Assay for Cell Loss (AID 2282908); details: high-content imaging;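 on AC50: fit in both directions so a hit may be cell loss or gain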
# How it was run: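 10-pt dose, 0.39–200 uM, n=2/plate; DMSO 0.5% v/v final as negative control. Fix 3.7% formaldehyde 30 min RT, permeabilize 0.5% Triton X-100, stain Hoechst 33342 2 ug/mL, image 20x. Nuclear count, bidirectional fit vs DMSO.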
# [5] = APR_HepG2_MicrotubuleCSK_24hr: Apredica 24-hour HepG2 Assay for Microtubule CSK Stabilty (AID 2282909); details: HepG2 microtubule cytoskeleton imaging, actives raise or lower the signal
# How it was run: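 Human liver HepG2, 24 h dosing, 0.39–200 uM ×10 conc, dup, 0.5% DMSO. 3.7% formaldehyde fix, 0.5% Triton perm, anti-alpha-tubulin (1:200)/Cy5 secondary + Hoechst. HCS imaging, 6 fields/well; gain/loss fit vs DMSO.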
# [6] = APR_HepG2_MitoticArrest_24hr: Apredica 24-hour HepG2 Assay for Mitotic Arrest (AID 2282910); details: high-content imaging, actives raise or lower the signal
# How it was run: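 HepG2 human liver cells were exposed to compounds at 0.39–200 uM (10 concentrations, duplicate) in 0.5% v/v DMSO for 24 hr, then fixed and immunostained for phospho-histone H3 with Hoechst 33342. Mitotic arrest came from HCS fluorescent imaging, fitted bidirectionally against DMSO.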
# [7] = APR_HepG2_MitoMass_24hr: Apredica 24-hour HepG2 Assay for Mitochondrial Mass (AID 2282912); details: high-content imaging, actives raise or lower the signal
# How it was run: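 Mitochondrial mass is read as MitoTracker Red fluorescence intensity from automated imaging, with bidirectional curve fitting relative to DMSO. HepG2 cells received compound (0.39–200 uM, 0.5% DMSO final) for 24 hr and were dye-loaded (250 nM, 30 min) before formaldehyde fixation.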
# [8] = APR_HepG2_p53Act_24hr: Apredica 24-hour HepG2 Assay for p53 Activation (AID 2282913); details: high-content imaging, actives raise or lower the signal;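 further: p53 protein immunofluorescence averaged per cell in HepG2 with Hoechst nuclei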
# How it was run: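 Automated fluorescence imaging quantifies p53 immunostaining in HepG2 cells after a 24 hr exposure (0.39–200 uM, duplicate, 0.5% DMSO). Nuclei are located by Hoechst 33342 staining.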
# [9] = APR_HepG2_CellCycleArrest_72hr: Apredica 72-hour HepG2 Assay for Cell Cycle Arrest (AID 2282914); details: high-content imaging, actives raise or lower the signal
# How it was run: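 Cell cycle arrest in HepG2 was scored from nuclear DNA content after 72 hr compound treatment (0.39–200 uM). Activity, either gain or loss, was fitted against the DMSO baseline.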
# [10] = APR_HepG2_CellLoss_72hr: Apredica 72-hour HepG2 Assay for Cell Loss (AID 2282915); details: high-content imaging
# How it was run: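 HepG2 cells were exposed for 72 hr to compounds at 0.39–200 uM (ten concentrations, duplicate) in 0.5% v/v final DMSO. Nuclei were stained with Hoechst 33342 after 3.7% formaldehyde fixation, imaged at 20x, and counted; fits bidirectional versus DMSO.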
# [11] = APR_HepG2_P-H2AX_72hr: Apredica 72-hour HepG2 Assay for H2AX Phosphorylation (AID 2282916); details: imaging, actives raise or lower the signal;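 further: phospho-histone H2A.x immunostain intensity per cell marking DNA damage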
# How it was run: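 HepG2; cpd 0.39–200 uM ×10 conc, duplicates; 0.5% DMSO; 72 hr. Fix 3.7% formaldehyde 30 min RT, 0.5% Triton X-100 10 min. Anti-phospho-H2A.x 1:200 + Hoechst 2 ug/mL, 60 min RT; ArrayScan imaging.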
# [12] = APR_HepG2_MitoMembPot_72hr: Apredica 72-hour HepG2 Assay for Mitochondrial Membrane Potential (AID 2282917); details: imaging, actives raise or lower the signal
# How it was run: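 HepG2 cells exposed 72 h to compounds at 0.39–200 uM (0.5% v/v DMSO, duplicates); MitoTracker Red CMXRos 250 nM loaded 30 min before 3.7% formaldehyde fixation, imaged by HCS fluorescence. Bidirectional fit versus DMSO.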
# [13] = APR_HepG2_MitoticArrest_72hr: Apredica 72-hour HepG2 Assay for Mitotic Arrest (AID 2282918); details: high-content imaging, actives raise or lower the signal
# How it was run: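 Mitotic arrest in HepG2 is scored from phospho-histone H3 staining after 72 hr dosing across 0.39–200 uM, with DMSO at 0.5% v/v. Nuclei are identified by Hoechst 33342 and fluorescence intensity is quantified per cell.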
# [14] = APR_HepG2_MicrotubuleCSK_72hr: Apredica 72-hour HepG2 Assay for Microtubule CSK Stabilty (AID 2282919); details: HepG2 microtubule cytoskeleton, high-content imaging, actives raise or lower the signal
# How it was run: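 HepG2 human liver cells were dosed for 72 h at ten concentrations from 0.39 to 200 uM in duplicate (0.5% v/v DMSO final). Fixed, permeabilized cells were immunostained for alpha-tubulin (Cy5) with a Hoechst counterstain and imaged at 20x.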
# [15] = APR_HepG2_P-H2AX_24hr: Apredica 24-hour HepG2 Assay for H2AX Phosphorylation (AID 2282920); details: high-content imaging, actives raise or lower the signal
# How it was run: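 Signal comes from a FITC-labeled secondary detecting phospho-histone H2A.x in fixed HepG2 cells, quantified by automated imaging at 20x. Dosing ran 24 hr across 0.39–200 uM with 0.5% v/v DMSO.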
# [16] = APR_HepG2_StressKinase_72hr: Apredica 72-hour HepG2 Assay for Stress Kinase (AID 2282921); details: HepG2 stress kinase (phospho-c-Jun) imaging, actives raise or lower the signal
# How it was run: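 Dose 0.39–200 uM (10 pts, duplicate), 0.5% DMSO; 72 h; fix 3.7% formaldehyde 30 min RT; Triton permeabilize; anti-phospho-c-Jun/Cy3 + Hoechst 60 min RT; image 20x; fit gain/loss vs DMSO.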
# [17] = APR_HepG2_StressKinase_24hr: Apredica 24-hour HepG2 Assay for Stress Kinase (AID 2282922); details: HepG2 stress kinase (phospho-c-Jun) imaging, actives raise or lower the signal
# How it was run: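 HepG2 cells exposed 24 hr to compound at 0.39–200 uM (10 concentrations, duplicate), 0.5% v/v DMSO final. Fixed in 3.7% formaldehyde, permeabilized with Triton X-100, immunolabeled for phospho-c-Jun with Hoechst 33342; HCS fluorescence imaging, bidirectional fit versus DMSO.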
# [18] = APR_HepG2_p53Act_72hr: Apredica 72-hour HepG2 Assay for p53 Activation (AID 2282923); details: high-content imaging, actives raise or lower the signal;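 further: average cellular p53 protein immunofluorescence intensity in HepG2 cells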
# How it was run: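 10-pt conc. 0.39–200 uM, duplicate, 0.5% DMSO; 72 hr exposure; 3.7% formaldehyde fix, 0.5% Triton perm; sheep anti-p53/Cy5 + Hoechst; ArrayScan 20x, 6 images/well; gain/loss fit vs DMSO.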
# [19] = APR_HepG2_MitoMass_72hr: Apredica 72-hour HepG2 Assay for Mitochondrial Mass (AID 2282924); details: high-content imaging, actives raise or lower the signal;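 further: MitoTracker Red CMXRos stain intensity per cell imaged as mitochondrial mass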
# How it was run: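 HepG2 cells were exposed for 72 hr to compounds at 0.39–200 uM (ten concentrations, duplicate, 0.5% v/v DMSO final). Live cells were stained with 250 nM MitoTracker Red CMXRos for 30 min, then fixed in 3.7% formaldehyde and imaged by HCS fluorescence.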
# [20] = APR_HepG2_MitoMembPot_24hr: Apredica 24-hour HepG2 Assay for Mitochondrial Membrane Potential (AID 2282911); details: imaging, actives raise or lower the signal
# How it was run: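 Human hepatoma HepG2 cultures received ten compound concentrations up to 200 uM for 24 hr. Membrane-potential dye signal, captured by automated fluorescence microscopy, was scored for gain or loss against DMSO controls.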
compound,measurement,setting,value
O=S1(=O)CCCO1,outcome,[1],inactive
same,outcome,[2],inactive
same,outcome,[3],inactive
same,outcome,[4],inactive
same,outcome,[5],inactive
same,outcome,[6],inactive
same,outcome,[7],inactive
same,outcome,[8],inactive
same,outcome,[9],inactive
same,outcome,[10],inactive
same,outcome,[11],inactive
same,outcome,[12],inactive
same,outcome,[13],inactive
same,outcome,[14],inactive
same,outcome,[15],inactive
same,outcome,[16],inactive
same,outcome,[17],inactive
same,outcome,[18],inactive
same,outcome,[19],inactive
CCCc1ccccc1,outcome,[1],inactive
same,outcome,[2],inactive
same,outcome,[3],inactive
same,outcome,[4],inactive
same,outcome,[5],inactive
same,outcome,[6],inactive
same,outcome,[7],inactive
same,outcome,[8],inactive
same,outcome,[9],inactive
same,outcome,[10],inactive
same,outcome,[11],inactive
same,outcome,[12],inactive
same,outcome,[13],inactive
same,outcome,[14],inactive
same,outcome,[15],inactive
same,outcome,[16],inactive
same,outcome,[17],inactive
same,outcome,[18],inactive
same,outcome,[19],inactive
NC(=O)N(O)[C@@H]1COc2cc(OCc3ccccc3)ccc21,outcome,[1],inactive
same,outcome,[2],inactive
same,outcome,[3],inactive
same,outcome,[4],inactive
same,outcome,[5],inactive
same,outcome,[6],inactive
same,AC50,[20],52.2 µM (active)
same,outcome,[7],inactive
same,outcome,[9],inactive
same,outcome,[10],inactive
same,outcome,[11],inactive
same,outcome,[12],inactive
same,outcome,[13],inactive
same,outcome,[14],inactive
same,outcome,[15],inactive
same,outcome,[16],inactive
same,outcome,[17],inactive
same,outcome,[19],inactive
CCCCCCCCCCCCCCO,outcome,[1],inactive
same,AC50,[2],162 µM (active)
same,outcome,[3],inactive
same,AC50,[4],98.1 µM (active)
same,AC50,[5],107 µM (active)
same,AC50,[6],99.3 µM (active)
same,AC50,[7],106 µM (active)
same,AC50,[8],95.8 µM (active)
same,AC50,[9],100 µM (active)
same,AC50,[10],106 µM (active)
same,AC50,[11],98.6 µM (active)
same,outcome,[12],inactive
same,AC50,[13],90.9 µM (active)
same,AC50,[14],114 µM (active)
same,AC50,[15],101 µM (active)
same,outcome,[16],inactive
same,outcome,[17],inactive
same,AC50,[18],104 µM (active)
same,outcome,[19],inactive
NC(N)=O,outcome,[1],inactive
same,outcome,[2],inactive
same,outcome,[3],inactive
same,outcome,[4],inactive
same,outcome,[5],inactive
same,outcome,[6],inactive
same,outcome,[7],inactive
same,outcome,[9],inactive
same,outcome,[10],inactive
same,outcome,[11],inactive
same,outcome,[12],inactive
same,outcome,[13],inactive
same,outcome,[14],inactive
same,outcome,[15],inactive
same,outcome,[16],inactive
same,outcome,[17],inactive
same,outcome,[19],inactive
Cc1ncc([C@@H](CCCCCCc2ccc3c(n2)NCCC3)CC(=O)O)cn1,outcome,[1],inactive
same,outcome,[2],inactive
same,outcome,[3],inactive
same,outcome,[4],inactive
same,outcome,[5],inactive
same,AC50,[6],0.0392 µM (active)
same,AC50,[7],0.18 µM (active)
same,outcome,[9],inactive
same,AC50,[10],0.944 µM (active)
same,AC50,[11],0.0391 µM (active)
same,outcome,[12],inactive
same,AC50,[13],0.0971 µM (active)
same,AC50,[14],0.534 µM (active)
same,AC50,[15],0.0459 µM (active)
same,outcome,[16],inactive
same,outcome,[17],inactive
same,outcome,[19],inactive
C[C@@H](Oc1ccc(CNC(=O)c2cccnc2Oc2ccc3c(c2)OCO3)c(F)c1)C(=O)O,outcome,[1],inactive
same,outcome,[2],inactive
same,outcome,[3],inactive
same,outcome,[4],inactive
same,outcome,[5],inactive
same,outcome,[6],inactive
same,outcome,[7],inactive
same,outcome,[9],inactive
same,outcome,[10],inactive
same,outcome,[11],inactive
same,outcome,[12],inactive
same,outcome,[13],inactive
same,outcome,[14],inactive
same,outcome,[15],inactive
same,outcome,[16],inactive
same,outcome,[17],inactive
same,outcome,[19],inactive
